Test in all cases: DAPPL (digital affinity profiling via proximity ligation, sequencing); 10 mM Tris-HCl pH 7.5, 50 mM NaCl, 1 mM DTT, 4% glycerol, room temperature, 30 min; GST-TFs on glutathione beads, 16-mer random dsDNA library, 0.1% formaldehyde crosslink after washing; high values mean tight binding
What all share (settings): protein: recombinant; tags: N-terminal GST; dsDNA, one strand shown

One assay deals with T1, FLI1 (Homo sapiens, UniProt Q01543 1-452).
T1 sequence: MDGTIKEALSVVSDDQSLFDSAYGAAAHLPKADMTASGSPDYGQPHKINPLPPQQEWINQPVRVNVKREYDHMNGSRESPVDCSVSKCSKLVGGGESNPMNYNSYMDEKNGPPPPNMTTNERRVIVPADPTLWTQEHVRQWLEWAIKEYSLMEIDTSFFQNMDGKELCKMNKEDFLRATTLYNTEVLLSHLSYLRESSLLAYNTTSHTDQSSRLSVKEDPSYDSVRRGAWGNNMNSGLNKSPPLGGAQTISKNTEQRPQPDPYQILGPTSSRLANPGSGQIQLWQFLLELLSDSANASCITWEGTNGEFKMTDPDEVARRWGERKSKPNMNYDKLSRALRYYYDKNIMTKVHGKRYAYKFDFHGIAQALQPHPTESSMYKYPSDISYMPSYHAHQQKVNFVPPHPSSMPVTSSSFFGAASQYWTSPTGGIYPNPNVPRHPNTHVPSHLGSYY
In a few lines: (§1)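 Human transcription factors fused to GST were expressed in yeast, captured on glutathione beads, given DNA barcodes and pooled with a GST-only negative control. Pools were incubated with 200 nmole of a 16-mer random double-stranded DNA library in Tris/NaCl/DTT/glycerol buffer at room temperature for 30 min. They were then washed, crosslinked with 0.1% formaldehyde, proximity-ligated (BsaI/T4 ligase, 1 h, 37 °C), PCR-amplified and sequenced on an Illumina NextSeq500. Binding signal is each 6-mer's read frequency for a factor divided by its frequency for the GST control.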

Another assay has as its target T2, ELK1 (Homo sapiens, UniProt P19419 1-428).
T2 sequence: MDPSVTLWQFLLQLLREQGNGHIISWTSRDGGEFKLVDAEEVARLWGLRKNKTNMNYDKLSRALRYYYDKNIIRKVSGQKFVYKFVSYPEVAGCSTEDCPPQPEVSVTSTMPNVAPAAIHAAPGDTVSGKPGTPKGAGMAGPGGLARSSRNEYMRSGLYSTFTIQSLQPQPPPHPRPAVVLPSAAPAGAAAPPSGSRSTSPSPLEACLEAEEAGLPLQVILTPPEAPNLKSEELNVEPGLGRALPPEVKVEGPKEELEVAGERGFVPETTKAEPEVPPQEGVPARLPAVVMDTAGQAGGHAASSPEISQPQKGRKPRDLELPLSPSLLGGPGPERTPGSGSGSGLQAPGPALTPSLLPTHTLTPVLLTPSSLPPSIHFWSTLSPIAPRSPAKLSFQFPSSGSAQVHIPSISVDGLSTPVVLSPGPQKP
In a few lines: as §1

For a further assay, the target named is T3, GABPA (Homo sapiens, UniProt Q06546 1-454).
T3 sequence: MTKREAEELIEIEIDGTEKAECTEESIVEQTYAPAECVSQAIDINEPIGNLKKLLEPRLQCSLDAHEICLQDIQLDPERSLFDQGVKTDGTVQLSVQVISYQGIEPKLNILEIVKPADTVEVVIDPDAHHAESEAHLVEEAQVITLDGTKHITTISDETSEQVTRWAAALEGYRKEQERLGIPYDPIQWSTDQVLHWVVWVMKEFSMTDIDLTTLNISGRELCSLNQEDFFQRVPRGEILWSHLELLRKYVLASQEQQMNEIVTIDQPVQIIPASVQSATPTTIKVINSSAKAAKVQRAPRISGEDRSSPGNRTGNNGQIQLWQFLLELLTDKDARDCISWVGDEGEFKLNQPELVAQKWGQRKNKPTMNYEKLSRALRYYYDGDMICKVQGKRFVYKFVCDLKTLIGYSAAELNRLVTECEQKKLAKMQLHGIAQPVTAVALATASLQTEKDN
The method, boiled down:
as §1

For the next assay, the target named is T4, ERG (Homo sapiens, UniProt P11308 1-479).
T4 sequence: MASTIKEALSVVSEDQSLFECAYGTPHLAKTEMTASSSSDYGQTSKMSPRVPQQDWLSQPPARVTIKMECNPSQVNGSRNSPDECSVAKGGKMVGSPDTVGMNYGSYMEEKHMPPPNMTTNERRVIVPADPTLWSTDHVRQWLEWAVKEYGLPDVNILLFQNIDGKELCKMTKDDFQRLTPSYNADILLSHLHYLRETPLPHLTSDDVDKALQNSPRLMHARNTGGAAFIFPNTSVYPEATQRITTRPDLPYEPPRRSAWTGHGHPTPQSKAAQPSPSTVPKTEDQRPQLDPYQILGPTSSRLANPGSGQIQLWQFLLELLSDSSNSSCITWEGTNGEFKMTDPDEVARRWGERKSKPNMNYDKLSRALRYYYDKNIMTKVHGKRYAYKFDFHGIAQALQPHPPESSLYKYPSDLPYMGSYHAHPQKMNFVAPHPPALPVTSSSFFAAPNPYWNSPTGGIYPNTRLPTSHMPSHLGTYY
The method, boiled down: as §1

The target in the next assay is ELF1 (Homo sapiens, UniProt P32519 1-619). In a few lines:
as §1

In the next assay the target is T5, EHF (Homo sapiens, UniProt Q9NZC4 1-300).
T5 sequence: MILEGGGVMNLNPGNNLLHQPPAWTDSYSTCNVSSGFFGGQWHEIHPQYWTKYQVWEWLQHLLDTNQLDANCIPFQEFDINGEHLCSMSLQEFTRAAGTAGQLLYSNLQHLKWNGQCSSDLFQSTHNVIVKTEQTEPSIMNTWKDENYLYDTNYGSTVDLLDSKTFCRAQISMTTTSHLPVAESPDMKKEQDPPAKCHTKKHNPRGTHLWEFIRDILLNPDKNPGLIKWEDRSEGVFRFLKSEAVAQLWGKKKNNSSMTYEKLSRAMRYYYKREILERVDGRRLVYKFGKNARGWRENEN
The method, boiled down: as §1

A further assay concerns the target SPI1 (Homo sapiens, UniProt P17947 1-270). In a few lines: as §1
A further assay addresses SPIB (Homo sapiens, UniProt Q01892 1-262). The method, boiled down: as §1
Another assay has as its target T6, ELK3 (Homo sapiens, UniProt P41970 1-407).
T6 sequence: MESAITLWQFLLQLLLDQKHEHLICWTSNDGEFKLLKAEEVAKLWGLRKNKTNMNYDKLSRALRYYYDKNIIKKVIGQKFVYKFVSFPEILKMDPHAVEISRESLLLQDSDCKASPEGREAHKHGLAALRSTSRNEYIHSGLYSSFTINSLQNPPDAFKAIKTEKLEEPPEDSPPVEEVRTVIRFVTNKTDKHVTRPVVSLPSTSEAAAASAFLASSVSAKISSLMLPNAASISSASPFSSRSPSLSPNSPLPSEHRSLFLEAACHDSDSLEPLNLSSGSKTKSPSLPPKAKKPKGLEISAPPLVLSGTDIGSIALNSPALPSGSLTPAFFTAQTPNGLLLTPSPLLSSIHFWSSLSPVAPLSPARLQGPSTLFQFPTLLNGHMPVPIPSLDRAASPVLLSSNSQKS
In a few lines:
as §1

Chain of SPIB (Q01892 whole entry): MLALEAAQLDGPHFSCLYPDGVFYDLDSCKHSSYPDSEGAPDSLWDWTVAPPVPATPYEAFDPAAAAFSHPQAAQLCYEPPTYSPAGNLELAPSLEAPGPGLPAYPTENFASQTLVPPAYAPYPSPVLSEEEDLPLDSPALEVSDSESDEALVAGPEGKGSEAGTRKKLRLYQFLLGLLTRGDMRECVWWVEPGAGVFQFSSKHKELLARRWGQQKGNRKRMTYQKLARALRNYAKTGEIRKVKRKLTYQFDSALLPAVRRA
Chain of ELF1 (P32519 whole entry): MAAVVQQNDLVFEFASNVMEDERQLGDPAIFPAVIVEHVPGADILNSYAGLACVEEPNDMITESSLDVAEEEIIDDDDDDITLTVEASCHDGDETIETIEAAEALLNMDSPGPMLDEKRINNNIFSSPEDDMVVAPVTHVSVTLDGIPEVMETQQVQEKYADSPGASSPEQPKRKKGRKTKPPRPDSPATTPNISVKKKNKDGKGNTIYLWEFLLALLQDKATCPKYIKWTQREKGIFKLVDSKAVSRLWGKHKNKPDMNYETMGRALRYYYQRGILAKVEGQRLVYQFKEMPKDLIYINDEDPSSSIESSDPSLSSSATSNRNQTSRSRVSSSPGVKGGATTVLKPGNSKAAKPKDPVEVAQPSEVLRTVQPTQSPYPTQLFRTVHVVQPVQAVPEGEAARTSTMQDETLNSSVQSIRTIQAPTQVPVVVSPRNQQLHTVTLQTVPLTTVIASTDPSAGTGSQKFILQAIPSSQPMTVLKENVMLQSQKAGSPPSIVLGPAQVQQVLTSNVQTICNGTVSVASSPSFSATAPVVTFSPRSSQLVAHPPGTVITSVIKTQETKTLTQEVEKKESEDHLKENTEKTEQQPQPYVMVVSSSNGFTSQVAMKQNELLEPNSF

Regarding TTTGGT, the binding signal with FLI1 was 1.48 fold enrichment (6-mer frequency, TF over GST control); with ELK1 it was 1.29 fold enrichment (6-mer frequency, TF over GST control); with GABPA, 1.42 fold enrichment (6-mer frequency, TF over GST control); in the assay with ERG, 1.31 fold enrichment (6-mer frequency, TF over GST control); with ELF1, 1.32 fold enrichment (6-mer frequency, TF over GST control); in the assay with EHF it was 1.36 fold enrichment (6-mer frequency, TF over GST control). Besides, the binding signal with SPI1 is 1.27 fold enrichment (6-mer frequency, TF over GST control); in the assay with SPIB it was 1.3 fold enrichment (6-mer frequency, TF over GST control); in the assay with ELK3 it was 1.37 fold enrichment (6-mer frequency, TF over GST control).

AAGATA: the binding signal was 1.07 fold enrichment (6-mer frequency, TF over GST control) in the assay with FLI1; 1.15 fold enrichment (6-mer frequency, TF over GST control) with ELK1; 1.14 fold enrichment (6-mer frequency, TF over GST control) in the assay with GABPA; 1.17 fold enrichment (6-mer frequency, TF over GST control) with ERG; 1.14 fold enrichment (6-mer frequency, TF over GST control) with ELF1; 1.18 fold enrichment (6-mer frequency, TF over GST control) with EHF. Also, the binding signal with SPI1 is 1.08 fold enrichment (6-mer frequency, TF over GST control); in the assay with SPIB, 1.12 fold enrichment (6-mer frequency, TF over GST control); with ELK3, 1.23 fold enrichment (6-mer frequency, TF over GST control).

As to TTGTTG, the binding signal is 1.03 fold enrichment (6-mer frequency, TF over GST control) in the assay with FLI1; 1.12 fold enrichment (6-mer frequency, TF over GST control) in the assay with ELK1; 1.07 fold enrichment (6-mer frequency, TF over GST control) in the assay with GABPA; 1.1 fold enrichment (6-mer frequency, TF over GST control) in the assay with ERG; 1.14 fold enrichment (6-mer frequency, TF over GST control) with ELF1; 1.12 fold enrichment (6-mer frequency, TF over GST control) with EHF. Moreover, the binding signal with SPI1 was 1.15 fold enrichment (6-mer frequency, TF over GST control); with SPIB, 1.05 fold enrichment (6-mer frequency, TF over GST control); in the assay with ELK3, 1.12 fold enrichment (6-mer frequency, TF over GST control).

On to ACGCAC, for which the binding signal is 1.06 fold enrichment (6-mer frequency, TF over GST control) with FLI1; 1.09 fold enrichment (6-mer frequency, TF over GST control) with ELK1; 1.04 fold enrichment (6-mer frequency, TF over GST control) with GABPA; 1.02 fold enrichment (6-mer frequency, TF over GST control) in the assay with ERG; 1.06 fold enrichment (6-mer frequency, TF over GST control) in the assay with ELF1; 1.03 fold enrichment (6-mer frequency, TF over GST control) with EHF. Moreover, the binding signal was 1.03 fold enrichment (6-mer frequency, TF over GST control) in the assay with SPI1; 1.07 fold enrichment (6-mer frequency, TF over GST control) with SPIB; 1.09 fold enrichment (6-mer frequency, TF over GST control) with ELK3.

TAATGG: the binding signal with FLI1 was 1.26 fold enrichment (6-mer frequency, TF over GST control); with ELK1, 1.35 fold enrichment (6-mer frequency, TF over GST control); with GABPA it was 1.24 fold enrichment (6-mer frequency, TF over GST control); in the assay with ERG, 1.22 fold enrichment (6-mer frequency, TF over GST control); with ELF1 it was 1.32 fold enrichment (6-mer frequency, TF over GST control); in the assay with EHF it was 1.25 fold enrichment (6-mer frequency, TF over GST control). Besides, the binding signal with SPI1 was 1.28 fold enrichment (6-mer frequency, TF over GST control); with SPIB, 1.37 fold enrichment (6-mer frequency, TF over GST control); in the assay with ELK3, 1.31 fold enrichment (6-mer frequency, TF over GST control).

On to ACCCCG, for which the binding signal with FLI1 was 1.24 fold enrichment (6-mer frequency, TF over GST control); with ELK1 it was 1.3 fold enrichment (6-mer frequency, TF over GST control); with GABPA, 1.29 fold enrichment (6-mer frequency, TF over GST control); with ERG, 1.24 fold enrichment (6-mer frequency, TF over GST control); in the assay with ELF1 it was 1.31 fold enrichment (6-mer frequency, TF over GST control); with EHF, 1.27 fold enrichment (6-mer frequency, TF over GST control). Besides, the binding signal in the assay with SPI1 was 1.14 fold enrichment (6-mer frequency, TF over GST control); with SPIB it was 1.3 fold enrichment (6-mer frequency, TF over GST control); with ELK3, 1.21 fold enrichment (6-mer frequency, TF over GST control).

With GCCTCA, the binding signal with FLI1 is 1.34 fold enrichment (6-mer frequency, TF over GST control); in the assay with ELK1, 1.34 fold enrichment (6-mer frequency, TF over GST control); with GABPA it was 1.34 fold enrichment (6-mer frequency, TF over GST control); with ERG it was 1.13 fold enrichment (6-mer frequency, TF over GST control); in the assay with ELF1, 1.25 fold enrichment (6-mer frequency, TF over GST control); with EHF, 1.17 fold enrichment (6-mer frequency, TF over GST control). The binding signal with SPI1 is 1.17 fold enrichment (6-mer frequency, TF over GST control); with SPIB it was 1.25 fold enrichment (6-mer frequency, TF over GST control); in the assay with ELK3 it was 1.19 fold enrichment (6-mer frequency, TF over GST control).

The values are drawn from paper PMC7862700, “An all-to-all approach to the identification of sequence-specific readers for epigenetic DNA modifications on cytosine”.
